Source: PubChem BioAssay (Tox21)
“And” between values parts separate entries of the source, which are not always exact repeats. Identical values can stand only once. Inconclusive results are not listed. Where a call stands in place of a potency, no number is given. The source made the active and inactive calls. Calls come from the whole dose curve; as a rule, active = well fitted cell-killing curve with a large enough effect in the repeat runs; inconclusive = weak or mixed curves, or effect the other way; inactive = flat fitted curve, though single readings scatter.
Potency is the fitted concentration of half-maximal effect.

Assay: qHTS RealTime-Glo MT Cell Viability Assay in HEK293 cells - 32 hour (AID 1224868); note: nearly all actives have a fitted effect of over 50% in size
Conditions: RealTime-Glo luminescence; series mostly up to 76.8 µM
Description: National Center for Advancing Translational Sciences [NCATS]
NIH Chemical Genomics Center [NCGC]
U.S. Environmental Protection Agency [EPA]
National Institutes of Environmental Health Sciences [NIEHS]
National Toxicology Program [NTP]
U.S. Food and Drug Administration [FDA]
Measure of cell viability is critical in the cell-base assay. Analysis of cell viability is necessary for the characterization of cell responses to cytotoxic drugs and environmental stress. A RealTime-Glo MT Cell Viability Assay to monitor cell viability in real time of continues cell culture during 40 hours of compound treatment was used to screen Tox21 10K library compounds in Hek293 cells. The RealTime-Glo MT Cell Viability Assay is a nonlytic, homogeneous, bioluminescent method to measure cell viability in real time using a simple, plate-based method. The assay involves adding NanoLuc luciferase and a cell-permeant prosubstrate to cells in culture. Viable cells reduce the proprietary prosubstrate to generate a substrate for NanoLuc luciferase. This substrate diffuses from cells into the surrounding culture medium, where it is rapidly used by the NanoLuc Enzyme to produce a luminescent signal. The signal correlates with the number of viable cells, making the assay well suited for cytotoxicity studies.
Tox21 Assay Protocol Summary:
The mixture of Hek293 cell suspension and reagents were dispensed at 600cells/6 ul/well in 1536-well tissue culture treated black solid bottom plates using a Multidrop dispenser. After the assay plates were incubated at a 37 C/5% CO2 incubator for 5 hours, 23 nL of compounds dissolved in DMSO, positive and negative controls was transferred to the assay plate by a pintool work station. The plates were incubated at 37 C for 40 hours. The luminescence intensity were measured at 0h, 8h, 16h, 24h, 32h and 40h time points using ViewLux plate reader during compound treatment.
With `C[N+](C)(C)C` the Potency was “inactive”. With `Oc1ccc(Cl)cc1Cc1ccccc1` the Potency was 21.9 µM (active) and 19.7 µM (active). For `CC(C)(C#N)N=NC(C)(C)C#N`, the Potency was “inactive”. For `C=CC(Cl)CCl` (stereo not given), the Potency was “inactive”. In the case of `Clc1ccc(C(Cl)(Cl)Cl)cc1`, the Potency is reported as “inactive”. For `CN(C)c1nc(=O)n(C2CCCCC2)c(=O)n1C`, the Potency was “inactive”. With `C[C@]12CCC(=O)C=C1CC[C@@H]1[C@@H]2CC[C@@]2(C)[C@H]1CC[C@]2(C)O` the Potency was 22.1 µM (active). For `O=[N+]([O-])/N=C1\NCCN1Cc1ccc(Cl)nc1`, the Potency was “inactive”. With `CCOS(=O)(=O)OCC` the Potency was “inactive”. In the case of `O=C(O)CF`, the Potency is reported as “inactive”. For `COc1ccc(O)c(C(C)(C)C)c1`, the Potency was “inactive”. In the case of `CCNc1nc(Cl)nc(NC(C)(C)C#N)n1`, the Potency is reported as “inactive”. For `CCC[CH2][Sn]([Cl])([Cl])[CH2]CCC`, the Potency was 99 nM (active) and 123 nM (active). For `CCNCC`, the Potency was “inactive”. For `C[N+](C)(C)CC(=O)[O-]`, the Potency was “inactive”. In the case of `Clc1cccc(C(Cl)(Cl)Cl)n1`, the Potency is reported as “inactive”. For `CC(C)(c1ccccc1)c1ccc(O)cc1`, the Potency was 27.5 µM (active). For `OCCOCCO`, the Potency was “inactive”. In the case of `CC(O)CN(CC(C)O)CC(C)O` (stereo not given), the Potency is reported as “inactive”. For `CCCCSP(=O)(SCCCC)SCCCC`, the Potency was “inactive”. In the case of `[CH3][Sn]([Cl])([Cl])[Cl]`, the Potency is reported as “inactive”. With `Cl` the Potency was “inactive”. In the case of `O=[N+]([O-])c1ccc(Nc2ccccc2)cc1`, the Potency is reported as 24.7 µM (active) and 19.5 µM (active). With `CNC(=O)Oc1cccc2c1OC(C)(C)C2` the Potency was “inactive”. With `S=c1[nH]c2ccccc2[nH]1` the Potency was “inactive”. For `Clc1ccccc1-c1nnc(-c2ccccc2Cl)nn1`, the Potency was “inactive”. For `Cc1cc(Cl)ccc1N=CN(C)C`, the Potency was “inactive”. For `C[C@]12CC[C@H]3[C@@H](CCC4=CC(=O)CC[C@@H]43)[C@@H]1CC[C@@H]2O`, the Potency was “inactive”. With `Cn1c(-c2ccccc2)cc(-c2ccccc2)[n+]1C` the Potency was 8.69 µM (active) and 24.5 µM (active). In the case of `CCOC(=O)c1ccccc1N`, the Potency is reported as “inactive”. With `Nc1ncn[nH]1` the Potency was “inactive”. For `ClC(Cl)=C(Cl)C(Cl)=C(Cl)Cl`, the Potency was “inactive”. With `NC(=O)CN1CCCC1=O` the Potency was “inactive”. In the case of `CC[n+]1c(-c2ccccc2)c2cc(N)ccc2c2ccc(N)cc21`, the Potency is reported as 4.34 µM (active) and 5.35 µM (active). For `Cc1ccc([N+](=O)[O-])cc1`, the Potency was “inactive”. For `COc1ccc(CO)cc1`, the Potency was “inactive”. For `COP(=O)(NC(C)=O)SC` (stereo not given), the Potency was “inactive”. For `CSc1nc(NC(C)C)nc(NC(C)C)n1`, the Potency was “inactive”. With `CC(C)(c1ccccc1)c1ccc(O)c(C(C)(C)c2ccccc2)c1` the Potency was 19.3 µM (active) and 30.9 µM (active). In the case of `O=C1Nc2ccc(Cl)cc2C(c2ccccc2)=NC1O` (stereo not given), the Potency is reported as “inactive”.
